PubChem BioAssay AID374 (University of Pittsburgh Molecular Library Screening Center, 2006)
Out of some 65,000 compounds screened, about 100 (0.15%) were called active.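 How the source made its calls: active means inhibition above about 50% (limit read from the data); inconclusive means inhibition over screen mean plus 3 SD, below that limit; inactive means the rest.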 This excerpt belongs to a sample that is enriched for actives.

What follows are compounds tested against Dual specificity protein phosphatase 1 (Homo sapiens) (UniProt P28562) (assay: MKP-1 phosphatase inhibitors, primary screen, biochemical, in vitro (AID 374;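 further: 0% = DMSO max control wells and 100% = wells with enzyme stopped by NaOH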)). Details: recombinant MKP-1, OMFP hydrolysis fluorescence; stronger effect = higher value;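 compounds tested at a single concentration somewhere between 10 and 100 µM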.
Chain of Dual specificity protein phosphatase 1 (Homo sapiens) (P28562 whole entry, looked up): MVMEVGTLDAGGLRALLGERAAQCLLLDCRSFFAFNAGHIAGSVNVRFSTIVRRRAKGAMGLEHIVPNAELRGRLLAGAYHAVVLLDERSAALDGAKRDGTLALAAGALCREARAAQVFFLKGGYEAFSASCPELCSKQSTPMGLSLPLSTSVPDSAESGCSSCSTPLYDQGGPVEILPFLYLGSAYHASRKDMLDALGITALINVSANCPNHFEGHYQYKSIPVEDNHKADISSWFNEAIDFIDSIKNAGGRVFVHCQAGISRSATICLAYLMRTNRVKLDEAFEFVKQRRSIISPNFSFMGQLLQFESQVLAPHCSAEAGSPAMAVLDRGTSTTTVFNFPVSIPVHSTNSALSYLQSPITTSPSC
In the case of `COC(=O)N(c1ccc(OC)cc1)P1(=S)OCCC(C)O1` (stereo not given), the inhibition is reported as 100% (active). In the case of `CCN(CC)CCOC(=O)c1cc2cc(COC)ccc2o1`, the inhibition is reported as 2.26% (inactive). `CCOC(=O)c1c(N)n(Cc2ccccc2)c2nc3ccccc3nc12` was tested, and the inhibition was 32.1% (inactive). With `CCc1nc2ccccc2c(=O)n1-c1cccc(OC)c1` the inhibition was 2.83% (inactive). `COC(=O)C(c1ccccc1)N1CCCCCC1` (stereo not given) was tested, and the inhibition was -10.8% (inactive).
